In PubChem BioAssay (NCI):
Compounds without any hit were thinned out: in the full panel of roughly 83,000, 20% have a hit.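 The endpoint reported here, percent growth, reads 100 for growth as untreated, 0 for no net growth and -100 for all cells dead.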 Unmarked numbers belong to inactive results. Activity calls are given as the source filed them. Rule for the calls: active = growth percent below 10; inactive = the rest.

Columns and labels:
Assay in all cases: NCI-60 one-dose screen, 48 h (100 = growth as untreated, 0 = no growth, -100 = all killed)
Conditions in all cases: 10 µM unless noted
[1] = system: DU-145 prostate
[2] = system: K-562 leukemia
[3] = system: MALME-3M melanoma
[4] = system: MDA-MB-231 breast
[5] = system: RXF 393 renal
[6] = system: SF-268 CNS
[7] = system: SF-295 CNS
[8] = system: SF-539 CNS
[9] = system: UACC-257 melanoma
[10] = system: M14 melanoma

| Structure (SMILES) | growth [1] | growth [2] | growth [3] | growth [4] | growth [5] | growth [6] | growth [7] | growth [8] | growth [9] | growth [10] |
| --- | --- | --- | --- | --- | --- | --- | --- | --- | --- | --- |
| COCC[C@H]1CCC/C=C/[C@@H]2C[C@H](O)C[C@H]2[C@H](O)/C=C/C(=O)O1 | 6.25% (active) | 10.4% | -24.4% (active) | -85.5% (active) | -4.97% (active) | 12.6% | -2.69% (active) | 28.3% | 16.7% | 9.75% (active) |
| COCCCOc1cc(C[C@@H](C[C@H](N)[C@@H](O)C[C@H](C(=O)NCC(C)(C)C(N)=O)C(C)C)C(C)C)ccc1OC | 124% | 103% | 109% | 102% | 104% | 117% | 93% | 103% | 104% | 109% |
| COc1ccc(-c2cc(-c3ccc(OC)cc3)nc(NCCCNc3ccnc4cc(Cl)ccc34)n2)cc1 | -2.21% (active) | -14.3% (active) | -75.6% (active) | 76.7% | 24.2% | 85.3% | 83.8% | 63.4% | 46.2% | 33.3% |
| Cc1c2cnccc2c(C)c2c1c1cc(C3OCCCO3)ccc1n2C | 3.92% (active) | 3.75% (active) | -62.9% (active) | -26.1% (active) | -78.9% (active) | 1.29% (active) | 0.404% (active) | -55.1% (active) | -25.8% (active) | -79.8% (active) |
| O=[N+]([O-])/C(=C\c1ccco1)c1ccccc1Cl | 86.1% | 67.9% | 80.6% | 87.9% | 67.1% | 87% | 102% | 91.7% | 66.7% | 66.2% |
| O=C(Cn1cc(CN2C(=O)c3ccccc3S2(=O)=O)nn1)Nc1cccc(Cl)c1 | 109% | 103% | 99.6% | 115% | 106% | 99.4% | 115% | 110% | 113% | 100% |
| CCOC(=O)c1n[nH]n2c1nc(=O)c1cnn(C)c12 | 98.5% | 93% | 101% | 113% | 109% | 96.1% | 108% | 103% | 86.4% | 102% |
| Cn1c(O)c(C(/C=C/c2ccccc2)=Nc2ccccc2N)c(=O)n(C)c1=O | 117% | 55.9% | 118% | 91.4% | 109% | 114% | 105% | 107% | 106% | 104% |
| COc1cc(OC)cc(C2C(C#N)=C(N)Oc3c2ccc2ccc(O)cc32)c1 (stereo not given) | 10.9% | 6.22% (active) | 39.3% | 10.9% | 24.1% | 15.9% | 22.9% | -9% (active) | 69.4% | 5.6% (active) |
| CCNCc1ccc(O)c2ncccc12 | 37% | 13.9% | 60.6% | 46.9% | 60.3% | 35.2% | 39.9% | 25.1% | 9.76% (active) | 33.8% |
| CCN(CC)c1ccc(/C=N/NC(=O)c2ccc(Nc3ccnc(C(F)(F)F)c3)cc2)c(O)c1 | 30.6% | 87.2% | 14.4% | 24.4% | -0.93% (active) | 18.5% | 7.62% (active) | -46.4% (active) | 49% | 19.3% |
| N#Cc1nc2c(S(=O)(=O)c3ccccc3)c(N)n(Cc3cccnc3)c2nc1C#N | 90.6% | 51.6% | 78.1% | 84.7% | 59.7% | 52.2% | 92.7% | 58.7% | 80.3% | 142% |
| CN1CCN(Cc2ccc(NC(=O)c3cncc(C#Cc4cncc5ncccc45)c3)cc2C(F)(F)F)CC1 | 34.4% | -8.35% (active) | -14.4% (active) | 5.93% (active) | 8.21% (active) | 33.7% | 32.9% | -31.8% (active) | 6.41% (active) | -51.1% (active) |
| CCC/C(=N\NC(N)=O)C(OC)OC | 96.2% | 118% | 99.5% | 85.8% | 102% | 98.9% | 112% | 89.2% | 103% | 96.9% |
| O=C(NCc1ccccc1O)c1cccc2ccccc12 | 95.6% | 55.1% | 48.7% | 68.9% | 95.2% | 87.9% | 87.3% | 63.5% | 75.5% | 75.8% |
| O=C(CN1CCN(c2cc3c(cc2F)c(=O)c(C(=O)O)cn3C2CC2)CC1)N/N=C/c1ccncc1 | 106% | 91.7% | 103% | 98.4% | 110% | 92.8% | 96.6% | 95.6% | 87.9% | 96.1% |
| CC(O)c1ncc(/C=C2\SC(=S)N(Cc3ccccc3)C2=O)s1 (stereo not given) | 89.2% | 87.9% | 93.2% | 94% | 102% | 89.8% | 102% | 85% | 96.2% | 93.8% |
| COc1cc2c(/C=C3\C(=O)Nc4ccccc43)c(C(=O)O)[nH]c2cc1C | 118% | 103% | 99.5% | 87.9% | 107% | 96.6% | 101% | 101% | 106% | 105% |
| C=CC(=O)N1CCN(c2ccc3cccc(NC(=O)c4cnc(C)cn4)c3n2)CC1 | 29.1% | 36.5% | 30.5% | 36.7% | 11.4% | 37.6% | 61.5% | 35.1% | 37.2% | 41.2% |
| NC(=S)N/N=C/c1cn(-c2ccccc2)nc1-c1cc2ccccc2oc1=O | 85.3% | 17.1% | 48.8% | 34.3% | 78% | 66.1% | 48.1% | 57.2% | 71.5% | 22.1% |
| CN(CCC#N)c1ccc(/C=C2\NC(=O)NC2=O)cc1 | 124% | 107% | 113% | 101% | 113% | 117% | 112% | 91.3% | 93.4% | 96.4% |
| CCN(CC)c1ccc(/C=N\NC(=O)c2cccc(Nc3ccnc(C(F)(F)F)c3)c2)c(O)c1 | 23.1% | 92.3% | 24.4% | 13.6% | -1.92% (active) | 10.3% | 16.8% | -38.9% (active) | 27.3% | 21.2% |
| COc1cccc(C(=O)OCC(O)C(=O)NC23CC4CC(CC(C4)C2)C3)c1 (stereo not given) | 106% | 99.1% | 99.1% | 93% | 109% | 102% | 95.9% | 103% | 89% | 99.1% |
| Cc1ccc2[nH]c(=O)c3c(c2c1)OC(N)=C(C#N)C31C(=O)c2cccc3cccc1c23 (stereo not given) | 101% | 87.8% | 99.2% | 87.4% | 97% | 94.6% | 104% | 95.9% | 108% | 98.2% |
| CCC(CC)(N(CC(=O)O)CC(=O)O)C(CC)(CC)N(CC(=O)O)CC(=O)O | 119% | 101% | 133% | 110% | 120% | 114% | 108% | 109% | 100% | 106% |
| CCCCCCCC/C=C\CCCCCCCCOc1ccc(CC(=O)NCC[N+](C)(C)C)cc1 | 75.6% | 55.1% | 70.2% | 67.4% | -21.8% (active) | 68.6% | 77.8% | 66.8% | 79.7% | 63.7% |
| C=CC(=O)NCCOc1cccc(Nc2cc(NCCCNC(=O)C3CCC3)c(Br)cn2)c1 | 8.96% (active) | 9.43% (active) | -19% (active) | -25.6% (active) | -77% (active) | -25.3% (active) | 2.75% (active) | -58.3% (active) | -11.6% (active) | -18.7% (active) |
